Structures are written as SMILES. Converted amounts (≈) assume the structure as drawn. The campaign covered roughly 1,100 compounds. About 170 (15%) were called active. The rule behind the calls is not given here. A selection follows. Some results are limits rather than exact numbers.

A short description of the experiment: Confirmatory growth inhibition assay, mycobacterium tuberculosis h37rv, with cytotoxicity (AID 1332).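 For CC50: Vero cells exposed to compounds for 72 hours.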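 For IC50: bacteria incubated 7 days before adding Alamar blue readout reagent.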 The conditions noted are these: M. tuberculosis H37Rv growth inhibition; CC50: measured here: Vero cell cytotoxicity; IC50: measured here: IC50 H37Rv replicates.
For the molecule `CC(C(=O)O)c1ccc(N2Cc3ccccc3C2=O)cc1` (stereo not drawn), the IC50 is greater than 20 µg/mL and the molecule was classed as inactive.

Take `CN(C)[C@@H]1C(=O)C(C(=O)NCN2CCCC2)=C(O)[C@@]2(O)C(=O)C3=C(O)c4c(O)cccc4[C@@](C)(O)C3CC12` (stereo partly drawn): the IC50 was greater than 20 µg/mL and the outcome was inactive.

For `CNCCC(Oc1ccc(C(F)(F)F)cc1)c1ccccc1` (stereo not drawn), the CC50 was greater than 6 µg/mL, the IC50 amounted to 9.88 µg/mL (≈ 32 µM) and the molecule was called active.

In the case of `C[C@H]1c2cccc(O)c2C(O)=C2C(=O)C3(O)C(O)=C(C(N)=O)C(=O)[C@@H](N(C)C)[C@@H]3[C@@H](O)[C@@H]21` (stereo partly drawn), the IC50 stood at 2.44 µg/mL (≈ 5.49 µM) and the molecule was called active.

As to `CCC1NC(=O)c2cc(S(N)(=O)=O)c(Cl)cc2N1` (stereo not drawn), the IC50 was greater than 20 µg/mL and the molecule was classed as inactive.

In the case of `Cn1nnnc1SCC1=C(C(=O)O)N2C(=O)[C@@H](NC(=O)[C@H](O)c3ccccc3)[C@H]2SC1`, the IC50 is greater than 20 µg/mL and the result was inactive.

With `CC1=CC(=O)C2=C(C)C[C@H](O)[C@@H]3[C@H](OC(=O)[C@H]3C)[C@@H]12`, the IC50 was greater than 20 µg/mL and the molecule was classed as inactive.

In the case of `CC(=O)N(CC(O)CN(C(C)=O)c1c(I)c(C(=O)NCC(O)CO)c(I)c(C(=O)NCC(O)CO)c1I)c1c(I)c(C(=O)NCC(O)CO)c(I)c(C(=O)NCC(O)CO)c1I` (stereo not drawn), the IC50 was greater than 20 µg/mL and the result was inactive.

On to `CN(C)CCOC(c1ccccc1)c1ccccc1`, for which the IC50 was greater than 20 µg/mL and the call was inactive.

With `C[N+]1(C)C[C@@H](O)C[C@H]1C(=O)[O-]`, the IC50 was greater than 20 µg/mL and the call was inactive.

Regarding `NC(N)=NCC1COC2(CCCCC2)O1` (stereo not drawn), the IC50 was greater than 20 µg/mL and the molecule was called inactive.

On to `CC1CCc2cc(F)cc3c(=O)c(C(=O)O)cn1c23` (stereo not drawn), for which the IC50 turned out to be 9.83 µg/mL (≈ 37.6 µM) and the molecule was called active.

As to `C=C1c2c(Cl)ccc(O)c2C(O)=C2C(=O)[C@]3(O)C(O)=C(C(N)=O)C(=O)[C@@H](N(C)C)[C@@H]3[C@@H](O)C12` (stereo partly drawn), the CC50 was greater than 6 µg/mL, the IC50 is 3.86 µg/mL (≈ 8.1 µM) and the result was active.

With `CCCOc1cc(N)ccc1C(=O)OCCN(CC)CC`, the IC50 is greater than 20 µg/mL and the outcome was inactive.

In the case of `NC[C@@H]1O[C@H](O[C@H]2[C@@H](O)[C@H](O[C@@H]3[C@@H](O)[C@H](N)C[C@H](N)[C@H]3O[C@H]3O[C@H](CN)[C@@H](O)[C@H](O)[C@H]3N)O[C@@H]2CO)[C@H](N)[C@@H](O)[C@@H]1O`, the IC50 was greater than 20 µg/mL and the outcome was inactive.

As to `CCC(=O)OCC(=O)[C@@]1(OC(=O)CC)[C@@H](C)C[C@H]2[C@@H]3CCC4=CC(=O)C=C[C@]4(C)[C@@]3(Cl)[C@@H](O)C[C@@]21C`, the IC50 was greater than 20 µg/mL and the molecule was classed as inactive.

Turning to `CN(C)[C@@H]1C(=O)C(C(N)=O)=C(O)[C@@]2(O)C(=O)C3=C(O)c4c(O)cccc4[C@@](C)(O)[C@H]3[C@H](O)[C@@H]12`, the IC50 is greater than 20 µg/mL and the molecule was called inactive.

As for `CN(C)[C@@H]1C(=O)C(C(N)=O)=C(O)[C@@]2(O)C(=O)C3=C(O)c4c(O)ccc(Cl)c4[C@@](C)(O)C3C[C@@H]12` (stereo partly drawn), the IC50 stood at 13.2 µg/mL (≈ 27.5 µM) and the call was active.

`COC(=O)C1=CO[C@@H](C)[C@H]2CN3CCc4c([nH]c5ccccc45)[C@@H]3C[C@H]12`: the IC50 is greater than 20 µg/mL and the molecule was classed as inactive.

Regarding `C#C[C@]1(OC(C)=O)CC[C@H]2[C@@H]3CCC4=C[C@@H](OC(C)=O)CC[C@@H]4[C@H]3CC[C@@]21C`, the IC50 was greater than 20 µg/mL and the call was inactive.

For `CNCCC(Oc1ccccc1OC)c1ccccc1` (stereo not drawn), the half-maximal inhibitory concentration (IC50) is greater than 20 µg/mL and the result was inactive.

As for `COc1cc(-c2ccc(N=Nc3ccc4c(S(=O)(=O)O)cc(S(=O)(=O)O)c(N)c4c3O)c(OC)c2)ccc1N=Nc1ccc2c(S(=O)(=O)O)cc(S(=O)(=O)O)c(N)c2c1O`, the IC50 was greater than 20 µg/mL and the result was inactive.

As for `CN1CCC[C@@H]1CCO[C@](C)(c1ccccc1)c1ccc(Cl)cc1`, the CC50 was greater than 6 µg/mL, the IC50 came out at 10.9 µg/mL (≈ 31.7 µM) and the molecule was classed as active.

For `Cc1cc2c(cc1S(N)(=O)=O)S(=O)(=O)CCC2`, the IC50 is greater than 20 µg/mL and the molecule was called inactive.

In the case of `CCC(=O)OC1(C(=O)CCl)[C@@H](C)C[C@H]2[C@@H]3CCC4=CC(=O)C=C[C@]4(C)[C@@]3(F)[C@@H](O)C[C@@]21C` (stereo partly drawn), the IC50 was greater than 20 µg/mL and the molecule was classed as inactive.

With `CCn1cc(C(=O)O)c(=O)c2cc3c(cc21)OCO3`, the half-inhibitory concentration (IC50) is greater than 20 µg/mL and the molecule was called inactive.

As to `Cc1cc2cc3c(C)cc(=O)oc3c(C)c2o1`, the IC50 is greater than 20 µg/mL and the outcome was inactive.

On to `C=C[C@]12CN(C)[C@@H]3[C@H]4COC(CC41)[C@]1(C(=O)Nc4ccccc41)[C@@H]32`, for which the IC50 was greater than 20 µg/mL and the outcome was inactive.

With `CC(N)CCCC(C)(C)O` (stereo not drawn), the IC50 was greater than 20 µg/mL and the result was inactive.

Consider `CC1(C)S[C@@H]2[C@H](NC(=O)[C@H](N)c3ccccc3)C(=O)N2[C@H]1C(=O)OC1OC(=O)c2ccccc21` (stereo partly drawn), for which the IC50 is greater than 20 µg/mL and the molecule was classed as inactive.

Take `CN1C(CC(O)c2ccccc2)CCCC1CC(O)c1ccccc1` (stereo not drawn): the IC50 was greater than 20 µg/mL and the outcome was inactive.

For the molecule `COc1ccc2c3c([nH]c2c1)[C@H]1C[C@H]2[C@H](C[C@@H](O)[C@H](OC)[C@H]2C(=O)O)CN1CC3`, the IC50 was greater than 20 µg/mL and the outcome was inactive.

On to `CCCC(=O)Nc1ccc(OCC(O)CNC(C)C)c(C(C)=O)c1` (stereo not drawn), for which the IC50 was greater than 20 µg/mL and the molecule was called inactive.

Turning to `O[C@@H]1[C@@H](O)C=C2CCN3Cc4cc5c(cc4[C@H]1C23)OCO5` (stereo partly drawn), the CC50 is 0.806 µg/mL (≈ 2.81 µM), the IC50 was greater than 20 µg/mL and the outcome was inactive.

Take `C=C1c2cccc(O)c2C(O)=C2C(=O)[C@]3(O)C(O)=C(C(N)=O)C(=O)[C@@H](N(C)C)[C@@H]3[C@@H](O)[C@H]12`: the IC50 is greater than 17.9 µg/mL and the molecule was called active.

As to `CN(C)C/C=C(\c1ccc(Br)cc1)c1cccnc1`, the concentration for half-maximal inhibition (IC50) is greater than 20 µg/mL and the molecule was called inactive.

`CN(Cc1cnc2nc(N)nc(N)c2n1)c1ccc(C(=O)NC(CCC(=O)O)C(=O)O)cc1` (stereo not drawn): the CC50 came to 0.048 µg/mL (≈ 0.106 µM), the IC50 was greater than 20 µg/mL and the outcome was inactive.

For `CCCc1ncc(C[n+]2ccccc2C)c(N)n1`, the IC50 is greater than 20 µg/mL and the outcome was inactive.

In the case of `CNCCc1ccccn1`, the IC50 is greater than 20 µg/mL and the molecule was called inactive.

As usually defined, the IC50 is the midpoint of a concentration-inhibition curve. A high value points to a need for much substance. In general, CC50 refers to the concentration that lowers cell viability or growth by half.

The values above are taken from PubChem BioAssay AID1332 (Southern Research Institute, 2008).
